Hits are enriched below; roughly 7% of the tested compounds scored in any of these assays.
KAT2A inh: inhibitors of human GCN5L2 histone acetyltransferase | actives 0.21% (n = 390,000) | Potency, µM (series often up to 58.9 µM), for inactives: at the highest dose activity change, negative = inhibition, most hits filed as inhibitors | GCN5L2 HAT assay, ThioGlo1 CoA-SH fluorescence; further: potency means the concentration at half of the fitted maximal effect; on the % scale 0 is the no-effect control and ±100 the full control effect
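Compounds, pin-transferred from DMSO stocks, meet 20nM GCN5L2 for 15 min before the reaction begins with H3(1-25) peptide (75uM) and acetyl-CoA (70uM). Thiol-reactive ThioGlo1 reports CoA release over 20 min at room temperature.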
HP1b chromo inh: HP1-beta chromodomain-methylated histone interaction inhibition | Potency, µM (series often up to 114 µM), inactives show at the top dose activity change, negative = inhibition, hits mostly inhibitors | actives 0.56% (n = 390,000) | P83916 | AlphaScreen HP1-beta / biotin-H3K9me3 peptide binding | AID 540317; further: potency means the concentration at half of the fitted maximal effect; nearly all actives have a fitted effect of over 70% in size
Target sequence (P83916 whole entry, looked up): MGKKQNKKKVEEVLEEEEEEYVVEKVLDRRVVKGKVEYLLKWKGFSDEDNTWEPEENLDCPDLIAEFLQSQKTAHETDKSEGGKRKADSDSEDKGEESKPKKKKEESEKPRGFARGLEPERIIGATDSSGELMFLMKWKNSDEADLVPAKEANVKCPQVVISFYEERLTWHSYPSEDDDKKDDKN
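HP1-beta protein (50 nM final) preincubated 30 min at room temperature with biotinylated H3(1-18)K9me3 peptide (50 nM) in PBS pH 7.4, 0.01% Tween-20, then compound added for 30 min. AlphaScreen streptavidin donor/nickel chelate acceptor beads (10 ug/mL final), 30 min dark, luminescence read.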
PLK1 PBD inh: inhibitors of human PLK1 polo-box domain binding | Potency, µM, for inactives: max response, negative = inhibition, most hits filed as inhibitors | P53350 | actives 2.8% (n = 360,000) | Plk1 PBD binding of FITC phosphopeptide, fluorescence polarization | AID 720504; further: potency means the concentration at half of the fitted maximal effect; series mostly up to about 57 µM; on the % scale 0 is the no-effect control and ±100 the full control effect; nearly all actives have a fitted effect of over 65% in size
BAZ2B inh: blocks human BAZ2B | Q9UIF8 | AlphaScreen BAZ2B-H3K14Ac peptide displacement | Potency, µM (series often up to 114 µM), for inactives: top-dose activity change, negative = inhibition, actives largely listed as inhibitors | actives 4.4% (n = 360,000) | AID 504333; further: potency means the concentration at half of the fitted maximal effect; on the % scale 0 is the no-effect control and ±100 the full control effect; nearly all actives have a fitted effect of over 60% in size
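In this displacement format the biotinylated H3(5-23) peptide acetylated at Lys14 serves as ligand at 50 nM, with BAZ2B at 50 nM in PBS pH 7.4 containing 0.01% Tween-20. Donor and acceptor beads are 10 ug/mL final.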
PI5P4Ka inh: inhibitors of human PI5P4K alpha. PI5P4Kalpha enzyme, ADP-Glo luminescence, 60 min; hits give low values. max response, %. actives 1.2% (n = 330,000). AID 652105; active means max response of -50% or lower; inconclusive means between -30% and -50%; inactive means -30% or higher; further: value at the top dose of about 77 µM; on the % scale 0 is the no-effect control and ±100 the full control effect
Target sequence (P48426 whole entry, looked up): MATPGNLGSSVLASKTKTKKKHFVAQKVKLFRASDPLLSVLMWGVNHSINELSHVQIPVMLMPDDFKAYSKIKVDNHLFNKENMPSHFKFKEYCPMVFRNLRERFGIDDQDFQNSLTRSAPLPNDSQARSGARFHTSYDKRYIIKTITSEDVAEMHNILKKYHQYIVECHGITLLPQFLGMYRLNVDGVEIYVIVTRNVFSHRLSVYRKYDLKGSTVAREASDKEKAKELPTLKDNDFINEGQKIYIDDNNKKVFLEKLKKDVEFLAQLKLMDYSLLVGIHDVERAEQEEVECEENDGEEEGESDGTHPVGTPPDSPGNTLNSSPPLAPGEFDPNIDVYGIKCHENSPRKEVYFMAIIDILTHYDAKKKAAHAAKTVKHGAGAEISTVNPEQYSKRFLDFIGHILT
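Luminescence from ADP-Glo served as readout of PI5P4Kalpha activity in a qHTS format. Reaction: enzyme, substrate, compound, ATP at 5 microM final, 60 min at RT.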
JMJD2A Tudor: JMJD2A Tudor domain (human) inhibition; AID 504339; O75164; Potency, µM (highest dose often 114 µM), for the others: at the top dose activity change, negative = inhibition, hits mostly inhibitors; actives 4.4% (n = 390,000); AlphaScreen JMJD2A-Tudor / H3K4me3 peptide binding; further: potency means the concentration at half of the fitted maximal effect; on the % scale 0 is the no-effect control and ±100 the full control effect; nearly all actives have a fitted effect of over 50% in size
Starred values were filed as active, the others as inactive; ? = inconclusive; nt = no result given; [ ] = remark or other dose. Unless noted, the call rests on the fitted dose curve; in most records, active means well fitted curve in the direction sought with a large enough effect; inconclusive means small, poorly fitted or top-dose-only effect, or another doubt; inactive means no such curve, though single readings can be large; an effect the other way counts as inactive or inconclusive.

SMILES | KAT2A inh | HP1b chromo inh | PLK1 PBD inh | BAZ2B inh | PI5P4Ka inh | JMJD2A Tudor
Cc1ccccc1-c1noc(-c2ccccc2OCC(=O)Nc2ccccc2[N+](=O)[O-])n1 | -7% | -11% | nt | ? | nt | 20µM*
CSc1ccc(-c2sc(Nc3ccccc3)n[n+]2-c2ccccc2)cc1 | ? | -27% | 24µM* | 45µM* | -53* | 56µM*
N#Cc1nc(COc2ccccc2Cl)oc1N1CCCCCC1 | -2% | ? | -4% | ? | 1 | -21%
CC(=O)Nc1sc2c(c1C(c1ccc(F)cc1)N1CCOCC1)CCCC2 (centres undefined) | 3% | -32% | -7% | 50µM* | -4 | ?
C/C(=C\c1ccccc1)C(=O)Nc1ccc(Cl)cn1 | -4% | 122% | -4% | 44% | -6 | 40%
CC1(c2ccccc2Cl)NC(=O)N(CC(=O)Nc2ccc(N3CCCCC3)cc2)C1=O (centres undefined) | ? | -24% | -1% | 35µM* | -6 | ?
O=C(O)CSc1nc2sc3c(c2c(=O)n1-c1ccccc1)CCC3 | ? | 17% | ? | -9% | -30 | ?
Cn1cccc1/C=C1\CC(C(C)(C)C)C/C(=C\c2cccn2C)C1=O (centres undefined) | 0% | ? | -11% | 28µM* | nt | 40µM*
O=S(=O)(c1ccc(F)cc1)N1CCC(c2nc3ccccc3[nH]2)CC1 | 1% | 41% | -4% | -18% | 2 | -4%
Cc1ccc(/C=N/Nc2ccnc3cc(Cl)ccc23)c(C)c1 | 24% | -1% | 27µM* | ? | -82* | 22µM*
COc1ccc2nc(CCN(C)C(=O)C3CCC(=O)N(Cc4cccc(F)c4)C3)[nH]c2c1 (centres undefined) | -4% | 19% | ? | 50µM* | 5 | -31%
C=CC(=O)Nc1ccc(CN2C(=O)N(c3c(Cl)c(OC)cc(OC)c3Cl)Cc3cnc(NCCCCN(CC)CC)nc32)cc1 | -4% | ? | -12% | nt | ? | 56µM*
COc1cc(/C=C2/C(=O)CNC2=O)ccc1O | -22% | 26% | 29% | -12% | -56* | 7%
Fc1ccc(CSc2ncnc3ccccc23)cc1 | -6% | 56% | 27µM* | 142% | 3 | 56%
COc1cccc(CN2CCN(Cc3cccc4nonc34)CC2CCO)c1 (centres undefined) | -2% | ? | 17µM* | -1% | -4 | ?
Cc1ccc(Nc2c(-c3ccsc3)nc3cccc(C)n23)cc1 | -11% | ? | nt | ? | nt | 50µM*
CC(C)c1ccc(-c2noc(SCC(=O)N3CCN(c4ccccc4F)CC3)n2)cc1 | 1% | 58% | nt | 8% | nt | 5%
COc1ccc(Nc2nc(N)nc(COc3ccc(OC)cc3)n2)cc1 | -6% | 39% | -6% | 10% | 0 | -12%
COc1cccc(NC(=O)CSc2nccn2-c2cccc(OC)c2)c1 | -10% | -25% | -3% | ? | -3 | ?
Cc1ccc(C(=O)Nc2cccc([N+](=O)[O-])c2)cc1S(=O)(=O)Nc1cccc(C(=O)O)c1 | -18% | -18% | 15µM* | -29% | 9 | -25%[11.4 µM]
Cc1ccc(C(=O)NCC(=O)Nc2ncccc2C)s1 | -1% | 5% | -4% | -3% | 8 | -9%
O=C(c1cc2cc(Br)ccc2o1)N1CCCC1 | 4% | -13% | 27µM* | -17% | -24 | -31%
CCc1nnc(NC(=O)CSc2nnc(-c3ccccc3O)o2)s1 | -23% | ? | 24µM* | 16% | 7 | -15%[11.4 µM]
CCc1nnc(SCC(=O)Nc2nccs2)n1CC | 1% | 26% | -8% | -12% | -5 | -18%
CC1=C(C(=O)OCC2CCCO2)C(c2ccc(C)o2)C2=C(CC(c3ccc(N(C)C)cc3)CC2=O)N1 (centres undefined) | ? | nt | nt | 40µM* | nt | nt
SMILES | KAT2A inh | HP1b chromo inh | PLK1 PBD inh | BAZ2B inh | PI5P4Ka inh | JMJD2A Tudor
COc1ccc(NC(=O)c2ccc(Cl)cc2)c[n+]1[O-] | -1% | 21% | -1% | -8% | 4 | -15%
CC1CC(C)CN(C(=O)CNC(=O)c2ccc3ccccc3c2)C1 (centres undefined) | 2% | 23% | 5% | -3% | 1 | 0%
CC1=C(C(=O)OCc2ccccc2)C(c2ccc(Cl)cc2Cl)NC(=O)N1CCCC(=O)O (centres undefined) | -3% | 66% | -20% | -39% | -76* | -21%
C=CCn1c(C(c2ccccc2)c2ccccc2)n[nH]c1=S | 1% | 23% | -24% | -30% | -11 | -18%[57.1 µM]
CCN1CCCC(OC(=O)c2cc(-c3ccccc3Cl)nc3ccccc23)C1 (centres undefined) | -2% | 19% | -3% | ? | 5 | -26%
CC(=O)c1cccc(NC(=O)CSc2ncc(C(=O)Nc3ccccc3)c(=O)n2C)c1 | -5% | 23% | -8% | 10% | -1 | -4%
COc1cc(C(CC(=O)Nc2cc(C)ccc2C)N2Cc3ccccc3C2=O)cc(OC)c1OC (centres undefined) | 11% | 33% | nt | -15% | nt | 0%
Fc1ccc(C2=CC(c3ccco3)n3ncnc3N2)cc1 (centres undefined) | -2% | 21% | -26% | ? | 9 | -33%
Cc1ccc(CN2CCN(/N=C/c3ccc(N(C)C)cc3)CC2)cc1 | -7% | ? | 8% | ? | 3 | ?
CCC(C)c1ccc(NC(=O)N2CCOCC2)cc1 (centres undefined) | -10% | 25% | 1% | 13% | 4 | -12%
Cc1[nH]n(-c2ccccc2)c(=O)c1C(C[N+](=O)[O-])c1ccc(Br)cc1 (centres undefined) | 3% | -10% | 27µM* | ? | -14 | ?
CCOc1ccc(OCC)c(NC(=O)CN2CCN(c3cccc(C)c3)CC2)c1 | -4% | 25µM* | -18% | 40µM* | 10 | 7.9µM*
CSCc1ccc(C(=O)NCCSc2ccc(Br)cc2)cc1 | -8% | 30% | -24% | -2% | 16 | -11%
CC(C)C/C=C1\CCc2c([nH]c3ccccc23)C1=O | -5% | 25% | -9% | 3% | 6 | 0%
CC(=O)c1c(C)[nH]c(C(=O)CSc2nnc(-c3cccs3)n2Cc2ccccc2)c1C | -1% | -22% | 17µM* | -35% | nt | ?
C=CCc1ccc(OCCCCNC(C)CC)c(OC)c1 (centres undefined) | -3% | -19% | -8% | -32% | 7 | 14µM*
C=CCNC(=O)C(C)N1c2cccc3cccc(c23)S1(=O)=O (centres undefined) | -19% | 55% | 2% | -2% | -15 | 10%
COc1cc(C(=O)OCC(=O)c2cc(C)n(CC3CCCO3)c2C)cc(OC)c1C (centres undefined) | -20% | -13% | -4% | 50µM* | 7 | 45µM*
CCCn1c(/N=C/c2c[nH]c3ccccc23)nc2ccccc21 | -1% | -32% | -9% | ? | nt | 63µM*

Screening data from PubChem BioAssay.
